From PubChem BioAssay AID463173 (ICCB-Longwood Screening Facility, Harvard Medical School, 2010)
About 1,700 (3.3%) of roughly 52,000 compounds were called active. Cut-off read from the data, not from the text of the source: active = survival mostly below about 52% (no sharp cut-off); inactive = mostly above about 56%. For the sample, actives were picked, then their nearest neighbours and some compounds at random.

What follows are compounds tested on Wild type (assay: growth inhibition of S. aureus wild type versus tarO mutant, primary screen, teichoic acid synthesis inhibitors, RN4220, OD600 (AID 463173)). Details: S. aureus RN4220 wild type/DeltatarO growth, OD600, 18 h, active compounds read low, screened at 18.75 µg/mL (by protocol).

Compound	survival
CC(=O)Nc1ccc(NC(=O)c2cc(-c3ccc4c(c3)OCCO4)on2)cc1	109% (inactive)
CCOC(=O)c1c(NC(=O)COc2cccc(C(F)(F)F)c2)sc2c1CCC(C)C2 (configuration not stated)	74% (inactive)
Cc1ccc(N2CCN(C(=O)C3CCN(c4ncnc5c4nc4n5CCCCC4)CC3)CC2)c(C)c1	55% (inactive)
FC(F)(F)c1cccc(Nc2c3c(nc4ccc(Cl)cc24)CCC3)c1	5% (active)
O=C(CSc1nnc(-c2ccc(Cl)cc2)c(-c2ccc(Cl)cc2)n1)NC1CCCC1	65% (inactive)
COc1cc(N(C(=O)c2ccco2)C(C(=O)NC2CCCC2)c2ccc(C)cc2)ccc1-n1cnnn1 (configuration not stated)	105% (inactive)
CCc1ccc(NC(=O)CC2C(=O)N(c3cccc(OC)c3)C(=O)N2C2CCCC2)cc1 (configuration not stated)	120% (inactive)
CCCCCNC(=O)c1ccc2c(c1)nc(C)n2-c1cccc(C)c1	-2% (active)
CCC/C(O)=C1\C(=O)CC(C)(C)CC1=Nc1ccncc1	115% (inactive)
O=C(Cn1cnc2nc3c(cc2c1=O)CCCC3)Nc1ccc(F)cc1Cl	72% (inactive)
CCOC(=O)c1noc2nc(C)n(CC(=O)Nc3ccccc3F)c(=O)c12	124% (inactive)
Cc1cccc(Cn2c(COc3ccccc3)nc3ccccc32)c1	-11% (active)
COc1ccc(CNC(=O)C(C)Sc2nc(-c3ccccc3)cc(C(F)(F)F)n2)cc1 (configuration not stated)	149% (inactive)
Oc1ccc(Cl)cc1C1=Nc2ccccc2N=C(c2cccc(Br)c2)C1	137% (inactive)
Cc1ccc(CN2CCC(CNc3ncnc4onc(-c5ccc(Cl)cc5)c34)CC2)cc1	77% (inactive)
CCCCOc1cccc(C(=O)Nc2sc3c(c2C(=O)OCC)CCCC3)c1	72% (inactive)
Cc1cc2n(n1)C(c1cc(C(C)(C)C)c(O)cc1O)Nc1ccccc1-2 (configuration not stated)	115% (inactive)
CC(C)c1ccc2oc(-c3ccc(Cl)c(NC(=O)c4cccs4)c3)nc2c1	2% (active)
CCOC(=O)Cn1c(=O)n(-c2ccccc2OC)c2nc(-c3ccccc3)nc(C(N)=O)c21	-3% (active)
CCOCN(C(=O)Cn1c(C(C)O)nc2ccccc21)c1c(C)cccc1CC (configuration not stated)	117% (inactive)
CCOC(=O)c1c(S(=O)(=O)NCC(=O)Nc2cccc(SC)c2)c(C)n(C)c1C	70% (inactive)
Cc1ccc(C(=O)CSc2nc(-c3ccccc3)nc3c2CCCC3)c(C)c1	58% (inactive)
CCc1ccccc1NC(=O)Cn1nnc(C(=O)NCc2cccs2)c1N	96% (inactive)
CCCCN1CC(c2nc3ccccc3n2CCCCOc2cc(C)cc(C)c2)CC1=O (configuration not stated)	14% (active)

Compound	survival
COc1cccc(C(=O)Nc2nc(-c3nnn(-c4cccc(Cl)c4C)c3C)ns2)c1	-6% (active)
CCOC(=O)c1ccccc1NC(=O)c1ccncc1	94% (inactive)
Cc1cccn2c(Nc3ccccc3)c(-c3ccc(N4CCOCC4)cc3)nc12	125% (inactive)
Cc1nn(C(=O)c2cccc([N+](=O)[O-])c2C)c(C)c1S(=O)(=O)N1CCOCC1	64% (inactive)
COc1ccc(-c2nnn(CC(=O)N(CC3CCCO3)C(C(=O)NC3CCCCC3)c3cccs3)n2)cc1 (configuration not stated)	103% (inactive)
Cc1cccc(-c2nc3ccccc3n3c(-c4ccccc4)c4c(=O)n(C)c(=O)n(C)c4c23)c1	121% (inactive)
COc1ccc(S(=O)(=O)N(CC(=O)Nc2ccccc2Br)Cc2ccccc2)cc1	77% (inactive)
O=C(CSc1nnc(-c2ccc(Br)cc2)n1-c1ccccc1)c1ccccc1	97% (inactive)
Cc1ccc(NC(=O)c2c(NC(=O)c3ccccc3)sc3c2CCC3)cc1	79% (inactive)
Cc1ccc(C)c(N2CCN(C(=O)c3cc(S(=O)(=O)N4CCCCCC4)cn3C)CC2)c1	77% (inactive)
CCc1ccc(CNC(=O)CCn2nc(C)c3c(C)n(-c4ccccc4)nc3c2=O)cc1	65% (inactive)
CC(=O)Nc1ccc(C2Nc3c(C)cc(C)cc3-c3cc(C)nn32)cc1 (configuration not stated)	141% (inactive)
Cc1ccc(-c2noc(CN(C(=O)COc3cc(C)cc(C)c3C)C(C)C)n2)cc1	1% (active)
COc1ccc(-c2noc(CCC(=O)N(C)c3cc(Cl)ccc3OC)n2)cc1	20% (inactive)
COc1cc2ccccc2cc1C(=O)Nc1cc(-c2nc3ccccc3o2)ccc1C	126% (inactive)
Cc1cc(C)c(S(=O)(=O)Nc2ccc3oc4c(c3c2)CCCC4)cc1C	72% (inactive)
COc1ccc(OC)c2sc(N3CCN(C(=O)C(C)(C)C)CC3)nc12	69% (inactive)
Cc1ccc(NC(=O)c2oc3ccc(S(=O)(=O)N4CCC5(CC4)OCCO5)cc3c2C)c(C)c1	143% (inactive)
CC(=O)Nc1ccc(/C=C/c2nc(-c3ccccc3O)n(-c3ccccc3)n2)cc1	86% (inactive)
CCCCNC(=O)CSc1nc2ccccc2nc1Cc1ccc(Cl)cc1	146% (inactive)
Cc1ccc(-c2nonc2NC(=O)c2ccco2)cc1C	79% (inactive)
Fc1ccc(-n2ncc3c(Nc4ccc(Oc5ccc(Cl)cc5)cc4)ncnc32)cc1	85% (inactive)
Cc1cccc(Cn2cccc2CNS(=O)(=O)c2ccc(Br)cc2)c1	64% (inactive)
